According to PubChem BioAssay:
Results with a measured potency or affinity are listed apart. Activity calls are given as the source filed them.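 The calls were made as follows, unless noted: active = a dose-response fit showing signal loss, with half-maximal concentration no higher than twice the top tested dose; inconclusive = flat fit between 30% and 70% signal loss, or poor fit; inactive = the rest.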

Columns and labels:
[1] = C. neoformans lysis by adenylate kinase leakage – AK release luminescence, cherry-picks, dose response (AID 687000;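 active = fitted dose curve reaches 40% lysis signal rise at or below the highest valid concentration tested for that sample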;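 also: luminescent detection of adenylate kinase leaking from lysed yeast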); settings: 4 h, 100% = twice the neutral-control signal; series mostly up to 15 µM
[2] = viability loss in HepG2 hepatoma cells – cell-based, cherry-picks, set 2, cytotoxicity control, dose response (AID 687002); settings: ATP luminescence (CellTiter-Glo), 48 h; series mostly up to 26 µM
[3] = viability loss in HeLa cells – cell-based, ATP luminescence, cherry-pick samples, cytotoxicity control, dose response (AID 687004;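 active = a fitted half-maximal concentration no higher than twice the top valid tested dose, with signal falling as cells die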); settings: ATP luminescence (CellTiter-Glo), 48 h; series mostly up to 26 µM

Measured: outcome

C[C@@H]1CN([C@H](C)CO)C(=O)CCCn2nncc2CO[C@H]1CN(C)Cc1cccc(C(F)(F)F)c1
inactive: all assays above

CC(C)NC(=O)Nc1ccc2c(c1)C(=O)N([C@@H](C)CO)C[C@@H](C)[C@@H](CN(C)C(=O)NC1CCCCC1)OCCCC[C@H](C)O2
inactive: all assays above

CCC(C)c1ccc(NC(=S)N2CCN(c3ccccn3)CC2)cc1 (centres undefined)
inactive: all assays above

CC(C)Sc1nc2ncnc(N)c2[nH]1
inactive: all assays above

Cc1cc(OCC(=O)NC(C)c2ccccc2)ccc1[N+](=O)[O-] (centres undefined)
inactive: all assays above

C[C@@H]1CN([C@H](C)CO)C(=O)c2cccc(NC(=O)c3ccncc3)c2O[C@H]1CN(C)C(=O)Nc1ccc(C(F)(F)F)cc1
inactive: all assays above

c1ccc(-n2ncc3c(NCc4ccc5c(c4)OCO5)ncnc32)cc1
inactive: all assays above

C[C@H](CO)N1C[C@H](C)[C@@H](CN(C)C(=O)Nc2ccc3c(c2)OCO3)Oc2ccc(NS(=O)(=O)c3cccs3)cc2C1=O
inactive: all assays above

CCc1ccccc1NC(=O)C1NC(=O)CC1c1ccccc1 (centres undefined)
inactive: all assays above

C[C@@H]1CN([C@H](C)CO)C(=O)c2cc(NS(=O)(=O)c3cn(C)cn3)ccc2O[C@@H](C)CCCCO[C@H]1CN(C)C
inactive: all assays above

Cc1ccc(S(=O)(=O)N2CC[C@@H]3[C@H](CO)Nc4ccc(-c5ccccc5F)cc4[C@@H]32)cc1
inactive: all assays above

CCCNC(=O)[C@H]1[C@H](CO)[C@H]2Cn3c(cccc3=O)[C@@H]1N2C(=O)Nc1cc(F)ccc1F
inactive: all assays above

CO[C@H]1CN(C)C(=O)c2ccc(NC(=O)NC(C)C)cc2OC[C@@H](C)NC[C@H]1C
inactive: all assays above

Cc1ccccc1N(CC(=O)NCCSC1CCCCC1)S(=O)(=O)c1ccccc1
inactive: all assays above

Cc1ccc(N(CC(=O)NCCSCc2ccco2)S(=O)(=O)c2ccc(F)cc2)cc1
inactive: all assays above

Cc1cccc(C)c1NC(=O)C1CCCN1C(=O)OC(C)(C)C (centres undefined)
inactive: all assays above

CCN(CC)CC(=O)N(CC(=O)Nc1c(C)cc(C)cc1C)C1CCCCC1
inactive: all assays above

CC(=O)N[C@H]1CC[C@@H](CCNC(=O)C2CCC2)O[C@H]1CO
inactive: all assays above

CCOc1ccc(C(=O)NC(=S)Nc2ccccc2N2CCCCC2)cc1[N+](=O)[O-]
inactive: all assays above

O=C(COc1ccc2c(c1)CCC2)NCc1ccc(Cl)cc1
inactive: all assays above

CC(C)C(=O)N1CCC1(C)C(=O)Nc1ccccc1C(C)(C)C (centres undefined)
inactive: all assays above

O=C(NC[C@@H]1[C@@H](c2ccccc2)[C@H](CO)N1C(=O)C1CCC1)NC1CCCC1
inactive: all assays above

O=C(NC[C@H]1[C@H](c2ccccc2)[C@H](CO)N1C(=O)Cc1cccnc1)C1CCC1
inactive: all assays above

CC(NC(=O)COc1ccccc1C(C)(C)C)c1ccccc1 (centres undefined)
inactive: all assays above

CC(=O)N1[C@H](CO)[C@H](c2ccc(-c3ccccc3)cc2)[C@@H]1CNC(=O)C1CC1
inactive: all assays above

COc1ccc(NC(=O)c2cn(C)c(=O)c3cc(OC)c(OC)cc23)c(OC)c1
inactive: all assays above

Cc1ccc(N2C(=O)CC(N3CCN(c4ccc(F)cc4)CC3)C2=O)c(C)c1 (centres undefined)
inactive: all assays above

Cc1cc(C)cc(OCC(=O)NC(C)c2ccccc2)c1 (centres undefined)
inactive: all assays above

CNC[C@@H]1Oc2ccc(NS(=O)(=O)c3ccc(Cl)cc3)cc2C(=O)N([C@H](C)CO)C[C@H]1C
inactive: all assays above

COc1ccc(N(C)C(=O)c2cn(CC(C)C)c(=O)c3cc(OC)c(OC)cc23)c(OC)c1
inactive: all assays above

COc1cc(C(=O)NC(=S)Nc2ccccc2N2CCOCC2)cc(OC)c1OC
inactive: all assays above

CCC(=O)N1CCCC1(C)C(=O)Nc1ccc(C)c(C)c1 (centres undefined)
inactive: all assays above

CCCC(=O)Nc1ccc2c(c1)OC[C@H](C)N(Cc1ccccn1)C[C@H](C)[C@H](OC)CN(C)C2=O
inactive: all assays above

Cc1ccc(-n2ncc3c(SCC(=O)NNC(=O)C(C)C)ncnc32)cc1
inactive: all assays above

CCCN1C(=O)C(O)(C2CC(=O)CC(C)(C)O2)c2ccccc21 (centres undefined)
inactive: all assays above

CCOc1cc(CNC)ccc1OCC(=O)NC(C)(C)C
inactive: all assays above

Cc1ccccc1NC(=O)C(NC1CCCCC1)C(C)C (centres undefined)
inactive: all assays above

Cc1ccc(C(=O)n2nnc3ccccc32)cc1[N+](=O)[O-]
inactive: all assays above

C[C@H]1CN([C@@H](C)CO)C(=O)Cc2cc(NS(=O)(=O)c3cn(C)cn3)ccc2O[C@@H]1CN(C)Cc1ccc(Oc2ccccc2)cc1
inactive: all assays above

CCC(=O)N1[C@H](CO)[C@H](c2ccc(-c3ccc(F)cc3)cc2)[C@@H]1CNC(C)=O
inactive: all assays above

COC(=O)C1=C(C)N(Cc2ccccc2)C(=O)N[C@H]1c1cccc(F)c1
inactive: all assays above

O=C(COc1ccc2c(c1)CCC2)NCc1ccccc1
inactive: all assays above

CNC[C@@H]1OCCCC[C@@H](C)Oc2ccc(NC(=O)NC(C)C)cc2C(=O)N([C@@H](C)CO)C[C@H]1C
inactive: all assays above

CC(C)NC(=O)Nc1ccc2c(c1)C(=O)N([C@H](C)CO)C[C@H](C)[C@H](CN(C)Cc1ccncc1)OCCCC[C@H](C)O2
inactive: all assays above

Cc1ccc(S(=O)(=O)N[C@H]2CC[C@H](CC(=O)NCc3ccccc3F)O[C@H]2CO)cc1
inactive: all assays above

Cc1ccc(NC(=S)NCc2ccc(Cl)cc2)c(OC(F)F)c1
inactive: all assays above

Cc1noc(C)c1NC(=O)N(C)C[C@H]1Oc2ccc(N(C)C)cc2C(=O)N([C@H](C)CO)C[C@@H]1C
inactive: all assays above

Fc1ccc(CNC(=S)NCc2cccc(Cl)c2)cc1
inactive: all assays above

COc1ccc(CN(C)C[C@@H]2OCCCC[C@@H](C)Oc3ccc(NC(=O)c4ccccc4)cc3C(=O)N([C@H](C)CO)C[C@@H]2C)cc1
inactive: all assays above

CC(=O)N[C@H]1CC[C@H](CCNC(=O)C2CCC2)O[C@@H]1CO
inactive: all assays above

CCC(=O)Nc1ccc2c(c1)OC[C@H](C)N(C(=O)c1ccc(F)cc1)C[C@@H](C)[C@@H](OC)CN(C)C2=O
inactive: all assays above

O=c1nc(-c2ccccc2)c2ccccc2[nH]1
inactive: all assays above

COc1ccc(NC(=S)NCc2ccccc2Cl)c(OC)c1
inactive: all assays above

O=C(CSc1ncnc2c1cnn2-c1ccc(F)cc1)NCC1CCCO1 (centres undefined)
inactive: all assays above

CCNC(=O)CN(c1ccccc1)S(=O)(=O)c1ccc(Cl)cc1
inactive: all assays above

O=C(Oc1ccc2c3c(c(=O)oc2c1)CCCC3)c1ccco1
inactive: all assays above

C/C=C/c1ccc([C@@H]2[C@@H](CNC(=O)C3CCC3)N(C(=O)NCCC)[C@H]2CO)cc1
inactive: all assays above

Cc1noc(C)c1NC(=O)N(C)C[C@H]1OCCCC[C@@H](C)Oc2ccc(NC(=O)NC(C)C)cc2C(=O)N([C@H](C)CO)C[C@H]1C
inactive: all assays above
